Measured values published in PubChem BioAssay AID1159580 (chemical genetic matrix, 2015).
Screen size: about 5,500 compounds; about 2,000 (36%) were called active. Inconclusive results (about 18%) are left out. Rule as the data show it: active = normalized growth mostly below about 0.91 (no sharp cut-off); inconclusive = no clear call, values can overlap the other calls; inactive = mostly above about 0.92. The list shows a part of the results.

Assay: chemical genetic growth profiling, strain panel (AID 1159580);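 also: tested at 20 µM; growth read once vehicle control cultures reached saturation at 30 °C; 1 = growth at the plate median or of vehicle wells; lower values mean less growth of the strain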
Conditions: S. cerevisiae deletion strains, growth OD

Measured: normalized growth

COC(=O)CCC(C)C1CCC2C3CC[C@@H]4C[C@H](O)CC[C@]4(C)C3C[C@H](O)[C@]12C (some centres undefined)
active: locus YLR027C, strain aat2, active compounds read low 0.918 | locus YLR113W, strain HOG1, active compounds read low 0.439 | locus YLR262C, strain YPT6 (second series), active compounds read low 0.776 | locus YLR320W, strain mms22, active compounds read low 0.812 | locus YLR330W, strain CHS5, active compounds read low 0.903 | locus YLR342W, strain FKS1, active compounds read low 0.699 | locus YLR418C, strain cdc73, active compounds read low 0.77 | locus YMR205C, strain PFK2, active compounds read low 0.846 | locus YNL071W, strain lat1, active compounds read low 0.72 | locus YOR184W, strain ser1, active compounds read low 0.853 | locus YOR231W, strain MKK1, active compounds read low 0.814 | locus YPL051W, strain arl3, active compounds read low 0.913 | locus YPL256C, strain CLN2, active compounds read low 0.8
inactive: locus YJR043C, strain POL32, active compounds read low 1.02 | locus YJR066W, strain TOR1, active compounds read low 0.941 | locus YKL009W, strain mrt4, active compounds read low 0.959 | locus YKL068W, active compounds read low 0.993 | locus YKL085W, strain MDH1 (second series), active compounds read low 0.991 | locus YKL085W, strain MDH1, active compounds read low 0.991 | locus YKL160W, strain elf1, active compounds read low 0.92 | locus YKL190W, strain CNB1, active compounds read low 1.02 | locus YKR001C, strain vps1, active compounds read low 0.931 | locus YKR026C, strain gcn3, active compounds read low 1 | locus YKR091W, strain srl3, active compounds read low 0.993 | locus YLL001W, strain dnm1, active compounds read low 0.99 | locus YLL026W, active compounds read low 0.986 | locus YLL041C, strain sdh2, active compounds read low 1.01 | locus YLR039C, strain RIC1, active compounds read low 0.88 | locus YLR058C, strain SHM2, active compounds read low 0.972 | locus YLR102C, strain apc9, active compounds read low 1.01 | locus YLR221C, strain rsa3, active compounds read low 0.932 | locus YLR258W, strain gsy2, active compounds read low 0.958 | locus YLR262C, strain YPT6, active compounds read low 0.792 | locus YLR268W, strain sec22, active compounds read low 1 | locus YLR342W, strain FKS1 (second series), active compounds read low 0.933 | locus YLR357W, strain rsc2, active compounds read low 0.982 | locus YLR370C, strain arc18, active compounds read low 0.998 | locus YLR371W, strain rom2, active compounds read low 1.01 | locus YLR384C, strain iki3, active compounds read low 0.992 | locus YML016C, strain PPZ1, active compounds read low 1.05 | locus YML032C, strain rad52, active compounds read low 0.981 | locus YML120C, strain ndi1, active compounds read low 0.988 | locus YML124C, strain tub3, active compounds read low 1 | locus YMR058W, strain fet3, active compounds read low 0.976 | locus YMR078C, strain ctf18, active compounds read low 1.01 | locus YMR125W, strain sto1, active compounds read low 0.983 | locus YMR129W, active compounds read low 1 | locus YMR223W, strain ubp8, active compounds read low 0.98 | locus YMR231W, strain pep5, active compounds read low 0.977 | locus YMR263W, strain SAP30, active compounds read low 0.998 | locus YMR307W, strain GAS1, active compounds read low 0.843 | locus YNL067W, strain RPL9B, active compounds read low 0.98 | locus YNL153C, strain GIM3, active compounds read low 0.982 | locus YNL183C, strain NPR1, active compounds read low 0.908 | locus YNL209W, strain ssb2, active compounds read low 1 | locus YNL233W, strain BNI4, active compounds read low 0.927 | locus YNL248C, strain rpa49, active compounds read low 1.04 | locus YNL250W, strain rad50, active compounds read low 1.04 | locus YNL271C, strain bni1, active compounds read low 1.01 | locus YNL298W, strain CLA4, active compounds read low 1.05 | locus YNL307C, strain MCK1, active compounds read low 0.917 | locus YNL322C, strain KRE1 (second series), active compounds read low 0.999 | locus YNL322C, strain KRE1, active compounds read low 1.01 | locus YNR049C, strain mso1, active compounds read low 0.99 | locus YNR052C, strain pop2, active compounds read low 0.971 | locus YOL006C, strain TOP1, active compounds read low 0.909 | locus YOL012C, strain htz1 0.571 | locus YOL147C, strain pex11, active compounds read low 1.02 | locus YOR001W, strain rrp6, active compounds read low 0.995 | locus YOR061W, strain CKA2, active compounds read low 0.999 | locus YOR069W, strain VPS5, active compounds read low 1.02 | locus YOR070C, strain gyp1, active compounds read low 0.971 | locus YOR080W, strain dia2, active compounds read low 1.01 | locus YOR083W, strain WHI5, active compounds read low 0.984 | locus YOR106W, strain vam3, active compounds read low 0.933 | locus YOR136W, strain idh2, active compounds read low 1.01 | locus YOR144C, strain elg1, active compounds read low 1.01 | locus YOR265W, strain rbl2, active compounds read low 0.98 | locus YOR270C, strain vph1, active compounds read low 0.99 | locus YOR290C, strain snf2, active compounds read low 1.01 | locus YOR316C, strain cot1, active compounds read low 1.01 | locus YPL078C, strain atp4, active compounds read low 0.943 | locus YPL106C, strain sse1, active compounds read low 0.989 | locus YPL240C, strain hsp82, active compounds read low 0.992 | locus YPR119W, strain clb2, active compounds read low 0.994 | locus YPR141C, strain kar3, active compounds read low 1.01 | locus YPR163C, strain tif3, active compounds read low 1.02 | locus YPR167C, strain met16, active compounds read low 1.02 | strain wtn01, active compounds read low 1.03
